Screens deposited in PubChem by several laboratories.
An excerpt weighted towards active compounds, which were near 3% of everything screened.
FadD28 binding: inhibitors of FadD28 bisubstrate probe binding, primary screen, biochemical, fluorescence polarization, single point; inhibition, % at 12.5 µM; AID 588549, 2011; 0.22% of 360,000 active; Mycobacterium tuberculosis FadD28 fatty-acid-AMP ligase; in the data active = inhibition above about 8.5%, passing the limit was not always enough
Rv3671c inh: Rv3671c serine protease inhibitors, primary screen, biochemical, fluorescence polarization, M. tuberculosis H37Rv | 0.048% of 320,000 active | inhibition, % at 5.96 µM | P9WHR9; in the data active = inhibition above about 38%;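 also: extracellular domain of Rv3671c used as enzyme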
Target sequence (P9WHR9 whole entry, looked up, the tested form may be a part): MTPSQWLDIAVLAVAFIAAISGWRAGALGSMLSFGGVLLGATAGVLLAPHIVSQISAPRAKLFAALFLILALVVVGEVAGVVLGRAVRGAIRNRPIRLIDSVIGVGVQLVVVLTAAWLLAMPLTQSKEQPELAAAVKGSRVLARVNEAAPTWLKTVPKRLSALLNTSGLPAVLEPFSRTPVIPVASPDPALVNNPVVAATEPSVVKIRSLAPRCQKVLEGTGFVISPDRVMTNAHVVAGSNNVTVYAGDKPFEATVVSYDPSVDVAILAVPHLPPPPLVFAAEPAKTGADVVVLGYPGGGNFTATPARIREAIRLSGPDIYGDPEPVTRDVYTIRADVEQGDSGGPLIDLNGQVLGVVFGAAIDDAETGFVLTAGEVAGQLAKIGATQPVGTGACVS
BioA inh: M. tuberculosis BioA enzyme inhibitors, primary screen, biochemical, plate reader, single point, HTS; 0.096% of 360,000 active; inhibition, % at 9.99 µM; purified M. tuberculosis BioA enzyme; 7,8-diaminopelargonic acid synthase BioA (Mycobacterium tuberculosis); in the data active = inhibition above about 40%
FBA Mtb inh: Mtb FBA enzyme inhibitors, primary screen, biochemical, fluorescence, strain H37Rv. Fructose-bisphosphate aldolase (Mycobacterium tuberculosis (strain ATCC 25618 / H37Rv)), …. purified M. tuberculosis FBA, fluorescence read-out. inhibition, % at 1 µM. 2.3% of 360,000 active; in the data active = inhibition above about 27%
GDH-TPI counter: GDH-TPI coupling enzyme inhibitors, primary screen, artefact control for M. tuberculosis FBA inhibitor project, biochemical, absorbance, full deck | 1.2% of 360,000 active | inhibition, % at 4.8 µM | GDH-TPI coupled enzyme counterscreen, NADH absorbance; in the data active = inhibition above about 30%
A number is an active result; i = inactive; ? = inconclusive; nt = no result given.

SMILES | FadD28 binding | Rv3671c inh | BioA inh | FBA Mtb inh | GDH-TPI counter
Cn1c(/C=C/c2ccccc2)nc2ccccc2c1=O | i | i | i | i | i
C[C@@H]1CN([C@@H](C)CO)C(=O)c2cc(-c3ccc(F)cc3)cnc2O[C@@H]1CN(C)CC1CCCCC1 | nt | nt | i | nt | nt
O=C(N[C@H]1CC[C@H](CCn2cc(-c3ccccn3)nn2)O[C@@H]1CO)c1cccnc1 | nt | nt | i | nt | nt
C[C@H]1CN([C@@H](C)CO)C(=O)c2cc(C3=CCCCC3)cnc2O[C@@H]1CN(C)Cc1cccnc1 | nt | nt | i | nt | nt
O=C(CCN1C(=O)S/C(=C\c2ccccc2)C1=O)Nc1ccc(O)cc1C(=O)O | i | i | i | i | 38
Cc1ccc(NC(=O)Nc2sc(=S)n(C)c2C)cc1 | 11 | i | i | i | i
C=CCn1c(O)c(C=Nc2ccc(OC)cc2C)c(=O)[nH]c1=O | i | i | i | i | 43
CCNc1nc(N)c(C(=C(C#N)C#N)c2ccccc2)s1 | i | i | i | 167 | i
CCCc1nc2oc3c(OC)ncnc3c2c2c1COC(C)(C)C2 | i | i | i | i | i
CCCCCCCC/C=C\CCCCCCCC(=O)O | i | i | nt | i | i
CO[C@H]1CN(C)C(=O)c2ccc(NC(=O)c3cccc(F)c3)cc2OC[C@@H](C)N(C)C[C@H]1C | nt | nt | i | nt | nt
COCCNC(=O)C[C@@H]1CC[C@@H]2[C@H](COC[C@H](O)CN2Cc2cccc(-c3ccncc3)c2)O1 | nt | nt | i | nt | nt
COC(=O)N/N=C/c1ccc(-c2cccc(Cl)c2)o1 | i | i | nt | i | 31
O=C(O)c1ccc2nc(C(F)(F)F)[nH]c2c1 | i | i | i | i | i
CC(=O)N(C)C[C@H]1Oc2cc(Br)ccc2S(=O)(=O)N([C@@H](C)CO)C[C@H]1C | nt | nt | i | nt | nt
COc1cccc(-c2cc3c(=O)n(-c4ccccc4)c(=S)[nH]c3s2)c1 | i | i | i | i | 38
COc1cc2ccccc2cc1C(=O)N1CCN(C(C)=O)CC1 | i | i | i | i | i
CC(C)C#Cc1cnc2c(c1)C(=O)N([C@H](C)CO)C[C@@H](C)[C@@H](CN(C)C(=O)Nc1ccc(F)cc1)O2 | nt | nt | i | nt | nt
C[C@H]1CN([C@@H](C)CO)C(=O)c2cccc(NC(=O)c3ccncc3)c2O[C@@H]1CN(C)Cc1ccc(Oc2ccccc2)cc1 | nt | nt | i | nt | nt
Cc1c(N=Cc2c(O)n(CCc3ccc(F)cc3)c(=O)[nH]c2=O)c(=O)n(-c2ccccc2)n1C | ? | i | i | i | 35.9
CCN(C(=O)COC(=O)c1ccccc1NCc1ccco1)c1c(N)n(Cc2ccccc2)c(=O)[nH]c1=O | i | nt | i | 142.3 | i
COc1cc(/C=N/NC(=O)c2nnn(-c3nonc3N)c2-c2cccs2)ccc1O | i | i | i | i | 47
Cc1cc(OCc2cn(CC(=O)c3ccc(O)cc3)nn2)ccc1[N+](=O)[O-] | i | nt | i | i | 41
Cc1ccc(S(=O)(=O)Nc2cccc3c2O[C@@H](CN(C)S(C)(=O)=O)[C@@H](C)CN([C@@H](C)CO)C3=O)cc1 | nt | nt | i | nt | nt
Cc1noc(C)c1NC(=O)Nc1ccc2c(c1)CC(=O)N([C@@H](C)CO)C[C@@H](C)[C@H](CN(C)Cc1ccncc1)O2 | nt | nt | i | nt | nt
SMILES | FadD28 binding | Rv3671c inh | BioA inh | FBA Mtb inh | GDH-TPI counter
CC(=O)Nc1nc2cc3c(cc2s1)OCO3 | i | i | i | i | i
O=C(/C=C/c1ccco1)Nc1nc(-c2ccccc2)cs1 | i | i | i | i | i
COc1ccc2cc(C(N)=O)/c(=N\NC(=O)c3ccccc3)oc2c1 | i | i | i | 112 | i
CC(=O)Nc1sc2c(c1-c1nc3ccccc3s1)CCN(C(C)C)C2 | i | i | i | i | 33
Cc1oc2c(CN3CCC(C)CC3)c(O)ccc2c(=O)c1-c1ccccc1 | i | i | i | 181 | i
COc1cccc(-c2cc(C(=O)Nc3nc4ccccc4s3)c3ccccc3n2)c1 | i | i | i | i | 33
N#C/C(=C(/O)c1ccc(Cl)cc1)c1nc2ccccc2[nH]1 | i | i | nt | i | i
O=C(C[C@@H]1CC[C@H](NC(=O)Nc2cccc(F)c2)[C@@H](CO)O1)NCC1CCCCC1 | nt | nt | i | nt | nt
O=C(N[C@@H]1CC[C@@H](CC(=O)N2CCCCC2)O[C@@H]1CO)c1ccc2c(c1)OCO2 | nt | nt | i | nt | nt
COC(=O)C(CC#Cc1ccc2c(c1)[C@]1(C(=O)N2)[C@H](c2ccccc2OCCO)N2[C@H](c3ccccc3)[C@H](c3ccccc3)OC(=O)[C@H]2[C@@H]1C(=O)N1CCc2cc(OC)c(OC)cc2C1)C(=O)OC | nt | nt | i | nt | nt
COc1ccc(-c2nsc(C(=O)N(c3ccc(F)cc3)C(C(=O)NC3CCCC3)c3ccc(OC)cc3)c2N)cc1 (stereo unspecified) | i | i | i | i | 31.1
CC1(C)CCC[C@@]2(C)CC=C(C(=O)O)[C@@H]3C[C@]312 | 9.1 | i | i | i | i
COc1ccc(C#Cc2ccc3c(c2)[C@H]2[C@H](CCN2C(=O)NC(C)C)[C@H](CO)N3C)cc1 | nt | nt | i | nt | nt
Cc1cccn2cc(-c3ccc(S(=O)(=O)N4CCCCC4)cc3)nc12 | i | i | nt | 135 | i
O=C(CN1C(=O)S/C(=C\c2cccs2)C1=O)Nc1ccc(O)cc1C(=O)O | ? | i | i | i | 44
CCC(=O)N1[C@@H]2c3ccc(C4=CCCC4)c(=O)n3C[C@@H]2[C@@H](CO)[C@@H]1C(=O)Nc1ccccc1 | nt | nt | i | nt | nt
C[C@@H]1CCCCO[C@@H](CN(C)S(=O)(=O)c2cccs2)[C@@H](C)CN([C@@H](C)CO)C(=O)c2cc(NC(=O)NC3CCCCC3)ccc2O1 | nt | nt | i | nt | nt
CC(C)c1c(C(=O)N/N=C/c2cccs2)nnn1-c1nonc1N | i | i | i | i | i
N#CCCN1CCN(C(=S)c2ccc(-c3cccc(Cl)c3)o2)CC1 | i | i | i | i | 39
CCOC(=O)C1CCN(C(=O)c2cc3c(ccc4ccccc43)o2)CC1 | i | i | i | i | i
Cc1ccc(S(=O)(=O)NCC[C@H]2CC[C@@H](NC(=O)CCN3CCCCC3)[C@@H](CO)O2)cc1 | nt | nt | i | nt | nt
C[C@H](CO)N1C[C@H](C)[C@H](CN(C)C(=O)NC2CCCCC2)Oc2ncc(-c3cccc(C(F)(F)F)c3)cc2C1=O | nt | nt | i | nt | nt
COc1ccccc1NCc1cc(=O)oc2c(C)c(O)ccc12 | i | i | i | i | i
O=C(COC(=O)/C=C/c1cccc(F)c1)Nc1cccc(S(=O)(=O)NC2=NCCCCC2)c1 | i | i | i | i | i
O=C(N/N=C/C=C/c1ccc([N+](=O)[O-])cc1)C1COc2ccccc2O1 (stereo unspecified) | i | i | nt | i | 35
COc1ccc2cc3cc(C(=O)Nc4ccc5c(c4)OCO5)oc3nc2c1 | i | i | i | i | i
O=C(c1ccc(N2CCN(C3CC(=O)N(Cc4cccs4)C3=O)CC2)cc1)c1cccnc1 (stereo unspecified) | i | i | i | i | 33
CCCC(=O)Nc1ccc2c(c1)C(=O)N(C)C[C@@H](OC)[C@@H](C)CN(Cc1ccccn1)[C@@H](C)CO2 | nt | nt | i | nt | nt
